Shown are actives, neighbours in structure and some others; about 4.7% of the full set was active somewhere.
D1 PAM = Potentiators of Human D1 Dopamine Receptor: qHTS | HEK293 TREx D1 cells, calcium flux, dopamine EC20 potentiation | potentiation, % at 10 µM | 360,000 tested, 0.036% active | AID 504651, 2011; in the data active = potentiation above about 30%
TRHR agonist = qHTS for Small Molecule Agonists and Allosteric Enhancers of Human TRH Receptor: Primary Screen for Agonists | Thyrotropin-releasing hormone receptor (Homo sapiens), P34981 | TRHR cells, calcium flux fluo-8, FDSS agonist mode | activation, % at 2 µM | 360,000 tested, 0.18% active | AID 493084, 2011
Target sequence (P34981 whole entry, looked up): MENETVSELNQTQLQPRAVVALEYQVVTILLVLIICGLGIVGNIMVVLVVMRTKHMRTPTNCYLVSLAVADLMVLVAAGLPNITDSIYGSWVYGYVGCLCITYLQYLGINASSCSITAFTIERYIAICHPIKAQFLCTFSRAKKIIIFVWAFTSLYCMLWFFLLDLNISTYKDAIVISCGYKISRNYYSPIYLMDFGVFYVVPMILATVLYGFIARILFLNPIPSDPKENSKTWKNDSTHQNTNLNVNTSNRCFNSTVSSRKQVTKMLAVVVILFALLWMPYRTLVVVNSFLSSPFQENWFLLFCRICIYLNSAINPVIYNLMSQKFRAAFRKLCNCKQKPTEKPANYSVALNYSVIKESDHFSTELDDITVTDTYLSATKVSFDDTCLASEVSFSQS
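TRHR-expressing cells loaded with fluo-8 calcium dye; 23 nL library compound pin-transferred, kinetic FDSS fluorescence (Ex 480/Em 530) recorded about 180 s for agonist-induced calcium release, before a 10 nM TRH EC20 addition for potentiator mode.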
TRHR PAM = qHTS for Small Molecule Agonists and Allosteric Enhancers of Human TRH Receptor: Primary Screen for Enhancers; enhancement, % at 2 µM; 360,000 tested, 0.66% active; Thyrotropin-releasing hormone receptor (Homo sapiens), P34981; TRHR cells, fluo-8 calcium fluorescence, EC20 TRH enhancement; AID 493056, 2011; in the data active = enhancement above about 30%
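Enhancer read-out: after compound pinning and an initial kinetic agonist-mode read, an EC20 of TRH (10 nM final) was injected and fluo-8 calcium signal (Ex 480/Em 530) followed at 1 s/cycle for 100 cycles in TRHR-expressing cells.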
D1 ag = Allosteric Agonists of the Human D1 Dopamine Receptor: qHTS | HEK293 T-REx D1 cells, calcium flux, agonist mode | activation, % at 2 µM | 360,000 tested, 1% active
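Tetracycline-induced HEK293 TREx D1 cells, force-coupled to calcium signalling, were dye-loaded with a no-wash calcium kit. Compound was pin-added after a 10 s baseline. Fluorescence was read kinetically at 1 cycle/s for 180 s, with calcium rises flagged as agonism.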
D1 antag = Antagonist of Human D 1 Dopamine Receptor: qHTS; AID 504652, 2011; activity change, negative = inhibition, % at 10 µM; HEK293 TREx D1 cells, calcium flux, dopamine EC80; stronger effect = lower value; D(1A) dopamine receptor (Homo sapiens), P21728; 360,000 tested, 3.2% active; in the data active = activity change below about -30%
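Compound effects on dopamine-evoked calcium signalling were measured in tetracycline-induced HEK293 Trex D1 cells. Dopamine at EC80 followed a 180 s compound pre-read, and fluorescence was tracked kinetically for 180 s more.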
A number is an active result; i = inactive; nt = no result given. Cut-off read from the data, not from the text of the source, unless noted: active = activation above about 30%; inactive = the rest.

SMILES	D1 PAM	TRHR agonist	TRHR PAM	D1 ag	D1 antag
O=S(=O)(NCCSc1nc2ccccc2o1)c1ccccc1	i	i	i	i	-33.3
O=C(CN1CCN(C(=O)c2cccc(S(=O)(=O)N3CCCC3)c2)CC1)Nc1cccc(F)c1	i	i	i	i	-33
C[C@H](NC(=O)c1nc[nH]c1C(=O)NCCCCCNC(=O)OC(C)(C)C)C(=O)OCc1ccccc1	i	i	i	i	-39
COC(=O)c1c(C)oc(C)c1S(=O)(=O)N(C)C1CCCCC1	i	i	i	i	-46
O=C(O/N=C(/c1ccccc1)c1ccncc1)c1cccc(F)c1	i	i	i	i	-59
CS(=O)(=O)N1CCc2cc(S(=O)(=O)NCc3ccccc3Cl)ccc21	i	i	i	i	-101
CCc1ccc(C(=O)C(C)OC(=O)CNS(=O)(=O)c2ccc(C)cc2)cc1 (stereo not drawn)	i	i	i	32	i
COc1ccc(-c2nnc(SCC(=O)Nc3ccc(F)cc3)s2)cc1	i	i	i	i	i
COc1ccc(-c2cnnn2-c2ccc(NC(=O)c3ccc(S(=O)(=O)N4CCCCC4)cc3)cc2)cc1OC	i	i	i	i	-34
Cc1ccsc1/C=N/NC(=O)CO	i	i	i	i	i
COc1ccc(C(=O)Nc2ccc(-n3nncc3-c3ccc(OC)c(OC)c3)cc2)cc1	i	i	i	i	i
Cc1ccc(-c2c(C#N)c(N)n3c(nc4ccccc43)c2C#N)cc1	i	i	i	i	-39
Clc1cccc(-c2ccc(/C=N/n3cnnc3)o2)c1	i	i	i	i	-33.3
COc1ccc(C(=O)Nc2ccc3c(c2)nc(CCNC(C)=O)n3C)cc1	i	i	31.2	i	i
COc1ccc2c(N)c(C(=O)NN)[nH]c2c1	i	i	i	i	i
COc1ccc(C(C)(C)C)cc1NC(=O)COC(=O)c1ncc(Cl)c(Cl)c1Cl	i	i	i	i	i
OCCN1CCN(C2Cc3cc(Cl)ccc3Sc3ccc(Cl)cc32)CC1 (stereo not drawn) (tested in a mixture with another compound)	i	i	i	i	-86
COc1ccc(CNC(=O)c2ccc(C(C)C)cc2)cc1	i	i	i	i	-47
CC(C)N(CCNC(=O)C1CCCN(c2ncnc3c2nc2n3CCCCC2)C1)Cc1ccccc1 (stereo not drawn)	i	i	i	i	i
CCc1ccc(CN(Cc2cn[nH]c2-c2ccc(OC)cc2)C(=O)Nc2cc(Cl)ccc2OC)cc1	i	i	i	i	-62.4
CC(=O)N1CCc2cc(Br)cc(S(=O)(=O)CCC(=O)NCc3ccc(F)cc3)c21	i	i	i	i	i
CNc1oc(-c2ccc(OCc3ccccc3)cc2)nc1C#N	i	i	i	i	-32
Cc1cc(C)n(S(=O)(=O)c2ccccc2[N+](=O)[O-])n1	i	i	i	i	-55.7
COc1cccc(N2CN(CCc3ccccc3)CNC2=S)c1	i	i	i	i	-30
Cc1cc(C)nc(/N=C(/NC(=O)c2ccccc2)Nc2ccccc2)n1	i	i	i	i	i
SMILES	D1 PAM	TRHR agonist	TRHR PAM	D1 ag	D1 antag
CSc1ccc(CCNC(=O)c2ccc(-c3nc(COc4ccccc4)c(C)o3)cc2)cc1	i	i	i	i	-63.1
CCOC(=O)C1(CCOc2ccccc2)CCN(Cc2ccc(O)c(OC)c2)CC1	i	i	i	i	i
Cc1ccc2nc3n(c(=O)c2c1)-c1cc(Cl)ccc1C(=O)NC3Cc1ccccc1 (stereo not drawn)	i	i	i	i	-38
CCOC(=O)c1sc2nc(C)nc(Nc3ccc(OC)cc3)c2c1C	i	i	i	i	-30
Cn1cc(C=C2C(=O)CC(C)(C)CC2=O)c2ccccc21	i	i	i	i	i
CCCCNc1c2c3c(cccc3n(C)c1=O)C(=O)c1ccccc1-2	i	94.4	i	326.2	-46.7
CCOc1ccc(N2C(=O)CC(NC3CCN(C(=O)c4cccc(Cl)c4)CC3)C2=O)cc1 (stereo not drawn)	i	i	i	i	i
COc1ccccc1C(C)Nc1ccc(S(=O)(=O)N2CCN(C)CC2)cc1[N+](=O)[O-] (stereo not drawn)	i	i	i	i	-65
Cc1nc(NC(=O)c2ccccc2)sc1C1(C)CC(c2ccccc2F)=NO1 (stereo not drawn)	i	i	i	i	-32.8
Cc1cc(C)c(NC(=O)C2CCN(C(=O)N3CC(C)Oc4ccc(Cl)cc43)CC2)c(C)c1 (stereo not drawn)	i	i	i	i	i
Cc1cc(C(=O)CSc2nc3ccccc3[nH]2)c(C)n1CC1CCCO1 (stereo not drawn)	i	i	i	i	-33
Cc1ccc(NS(=O)(=O)c2ccc3c(c2)CCN3C(=O)CCC(=O)O)cc1Cl	i	i	i	40	i
Fc1cccc(CCN2CCNC[C@H]2Cc2cccc3ccccc23)c1	i	i	i	40	i
O=S(=O)(Nc1cccc(-c2ccc(N3CCOCC3)nn2)c1)c1ccc(F)cc1F	i	i	i	i	i
COc1ccc(CNC(=O)c2cc3c(=O)n(Cc4cccnc4)ccc3nc2C)cc1	i	i	i	i	i
CCOc1ccc([N+](=O)[O-])c(N)c1	i	i	i	i	-33
CC(C)(C)c1ccc(Cn2c(=N)n(CC(O)c3ccco3)c3ccccc32)cc1 (stereo not drawn)	i	i	i	72	i
COc1ccc(C(=O)Nc2ccc(N(C)Cc3ccccc3)c(C(=O)O)c2)cc1	i	i	i	i	i
COc1ccccc1NC(=O)Cn1ccn(-c2cccc3ccccc23)c(=O)c1=O	i	i	i	i	i
O=C(COc1ccccc1F)NNC(=O)Cc1ccc(S(=O)(=O)N2CCOCC2)s1	i	i	i	i	i
COc1ccc2nc(S(=O)Cc3ncc(C)c(OC)c3C)[nH]c2c1 (stereo not drawn)	i	i	32	i	i
CC(C)(C)OC(=O)N1CCC(c2c(C(=O)Nc3ccc4c(c3)OCCO4)cnn2-c2ccc(Cl)cc2)CC1	i	i	i	i	i
N#CCCN(Cc1cccnc1)S(=O)(=O)c1ccc(S(=O)(=O)NC2CCCCC2)cc1	i	i	i	i	i
Cc1cc2cc(CNC(=O)Nc3ccccc3)ccc2[nH]1	i	i	i	i	i
Cc1sc(NC(=O)C2CCCCC2C(=O)O)c(C(N)=O)c1-c1ccccc1 (stereo not drawn)	i	i	i	i	i
COc1ccc(NC(=O)C(CC(=O)O)C(C)c2ccccc2)cc1 (stereo not drawn)	i	i	i	i	-39
N#Cc1ccc(S(=O)(=O)N2CCN(c3ncccn3)CC2)cc1	i	i	i	i	i
CC(C)CSc1oc(-c2ccco2)nc1S(=O)(=O)c1ccc(Br)cc1	i	i	i	i	i
CC(C)(C)c1ccc(C(=O)NCC(=O)N2CCCCCC2)cc1	i	i	i	i	i
Cc1c(/C=N/n2cnnc2)c2ccccc2n1CCOc1ccc(Cl)cc1	i	i	i	i	i

Bioassay records as filed in PubChem BioAssay.
